Rows were chosen to be rich in hits. Some 3.7% of all compounds tested hit in one or more screens of this group.
Bead autofluor – flagged as autofluorescent in microsphere protease counterscreen; fluorescence intensity (concentration not given with the values); 3.1% of 360,000 active; compound autofluorescence counterscreen, microsphere flow cytometry; active compounds read high; in the data active = fluorescence intensity above about 16000; inconclusive = no clear call, values can overlap the other calls
MazF activator – activators of E. coli MazEF toxin-antitoxin RNase | P0AE70 | FAM/BHQ RNA-DNA oligo cleavage fluorescence, 5 h | activation, % at 20 µM | 0.32% of 350,000 active; in the data active = activation above about 50%
Target sequence (P0AE70 whole entry, looked up): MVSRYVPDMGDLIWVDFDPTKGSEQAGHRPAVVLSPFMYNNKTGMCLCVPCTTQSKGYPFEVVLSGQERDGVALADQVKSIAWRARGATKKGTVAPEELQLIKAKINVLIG
Anthrax LF inh2 – inhibitors of Bacillus anthracis lethal factor protease | multiplex microsphere protease cleavage assay, LF | inhibition, % at 10 µM | 0.12% of 360,000 active | AID 588501; note: plate controls were buffer without enzyme for full effect and enzyme alone for no effect
BoNT A protease – BoNT A light chain protease inhibition; 0.17% of 360,000 active; multiplex microsphere protease substrate cleavage, flow cytometry; inhibition, % at 10 µM; note: plate controls were buffer without enzyme for full effect and enzyme alone for no effect
BoNT-F LC inh – BoNT F light chain protease inhibition. Multiplex microsphere protease cleavage assay, flow cytometry. AID 588497. 0.22% of 360,000 active. inhibition, % at 10 µM; in the data active = inhibition above about 35%, passing the limit was not always enough; inconclusive = no clear call, values can overlap the other calls; note: plate controls were buffer without enzyme for full effect and enzyme alone for no effect
* marks the source's active call; other numbers are inactive results; u = inconclusive; x = no result given. Cut-off read from the data, not from the text of the source, unless noted: active = inhibition above about 30%; inconclusive = no clear call, values can overlap the other calls; inactive = below that.

SMILES | Bead autofluor | MazF activator | Anthrax LF inh2 | BoNT A protease | BoNT-F LC inh
Cc1nnc(C)n1/N=C/c1ccc(C(=O)O)cc1 | 22576* | 4 | 3 | 0 | 1
Cc1noc(C)c1CN(C(=S)NC(C)C)c1ccccc1 | 2129 | 0 | 0 | 0 | -3
Cc1sc(-c2ccccn2)nc1OC(=O)c1ccc(Cl)c(Cl)c1 | 23143* | 7 | 0 | -1 | -3
O=C(Nc1cccc2[nH]ncc12)c1ccc(F)cc1 | 22322* | 11 | -5 | u | 2
CCOC(=O)C1=C(C)NC(=O)C(C#N)C1c1ccco1 (stereo unspecified) | 18722* | 7 | -1 | u | -17
COc1ccc(C(=O)Nc2cc(C)on2)cc1 | 16745* | 4 | -2 | 0 | 2
CCOc1ccccc1-n1c(SCC(N)=O)nnc1-c1ccc(O)cc1 | 19710* | -4 | -1 | 2 | 4
Nc1ncnc2c1C(c1ccccc1)c1c(ccc3ccccc13)O2 (stereo unspecified) | 3101 | 8 | -4 | 0 | -7
Cc1ccc(-c2nnn(CC(=O)N(c3cccc(O)c3)C(C(=O)NC(C)(C)C)c3cccs3)n2)o1 (stereo unspecified) | 16505* | 5 | -2 | 0 | 0
CCC(NC(=O)OC(C)(C)C)C(=O)Oc1cc(C)cc2oc(=O)c3c(c12)CCC3 (stereo unspecified) | 20994* | 7 | 0 | -1 | -2
O=C(NCCN1CCN(C(=O)c2cccs2)CC1)c1cccs1 | 22034* | -9 | 0 | 0 | 0
CN(C)CCN(C)Cc1c2ccccc2c(CN(C)CCN(C)C)c2ccccc12 | 2999 | -158 | -7 | 33* | 3
O=C(O)CC/C(=C\c1ccc2c(c1)OCO2)c1nc2ccccc2s1 | 4178 | 60* | -2 | 0 | 3
COc1ccc(C(=O)CSc2nnc(CN3CCCCC3)n2-c2ccc(F)cc2)cc1OC | 2073 | 6 | 2 | 0 | -28
Cc1csc(NC(=O)CSc2nnc(CCNC(=O)c3cccs3)n2C)n1 | 15777 | 3 | -1 | 3 | 5
COc1ccc(CC(=O)N/N=C/c2cccs2)cc1OC | 3446 | 0 | -10 | 2 | 49*
O=C(CSc1nc2ccccc2s1)NC(=O)NCc1ccco1 | 22313* | -5 | -10 | 0 | 0
O=C(OCCO)c1c(C2=CCCCC2)oc2c1C(OCCO)CCC2 (stereo unspecified) | 5552 | x | -4 | 0 | -3
O=S(=O)(c1ccc(Br)s1)N1CCC(Cc2ccccc2)CC1 | 23471* | -22 | -2 | 1 | 0
CC(C)c1ccccc1N1CC(C(=O)O)CC1=O (stereo unspecified) | 21241* | 7 | -14 | 2 | 1
CCS(=O)(=O)N1CCC(C(=O)Oc2ccc(C(=O)OC)cc2)CC1 | 5488 | -18 | -2 | 1 | -9
COc1ccc(-n2c(C(C)n3nc(C)c([N+](=O)[O-])c3C)n[nH]c2=S)cc1 (stereo unspecified) | 9879 | -1 | -13 | 0 | 12
Cc1ccc2oc(-c3ccc(NC(=O)c4ccc5c(c4)OCO5)cc3)nc2c1 | 9825 | -50 | -6 | 0 | 10
COC(=O)c1ccccc1S(=O)(=O)N(CCCO)Cc1cc2c(C)ccc(C)c2[nH]c1=O | 22748* | 5 | -6 | -1 | 2
CS(=O)(=O)N1N=C(c2ccc(Br)cc2)CC1c1ccc2c(c1)OCO2 (stereo unspecified) | 25156* | 46 | 1 | 4 | 3
SMILES | Bead autofluor | MazF activator | Anthrax LF inh2 | BoNT A protease | BoNT-F LC inh
Cc1ccccc1Cn1cnc2c([N+](=O)[O-])c(C)c(C)cc21 | 21365* | 4 | 0 | 1 | 2
Cc1nn(-c2cc(N3CCCCCC3)ccc2[N+](=O)[O-])c(=O)c2ccccc12 | 23118* | 2 | 1 | u | -2
CN(C)S(=O)(=O)c1cccc(NC(=S)Nc2ccc(Cl)cc2Cl)c1 | x | 1 | x | x | x
O=C1CC(c2ccccc2)CC(O)=C1C=NC1CCCCC1 (stereo unspecified) | 23531* | -19 | 0 | -3 | -2
COc1ccc(-n2c(O)c(/C=C3\C=Nc4ccccc43)c(=O)[nH]c2=O)cc1 | 3919 | 304* | -9 | 5 | u
O=C(CCCn1c(SCC(=O)NCC2CCCO2)nc2ccccc2c1=O)NCC1CCCO1 (stereo unspecified) | 20974* | 3 | -1 | -2 | -4
O=C(ONC(=O)C1C2C=CC(C2)C1C(=O)NOC(=O)c1ccccc1)c1ccccc1 (stereo unspecified) | 3618 | 10 | -2 | 0 | -2
CCOc1ccccc1Nc1nc(N)nc(CSc2nccc(C)n2)n1 | 4788 | -26 | -2 | 1 | -7
CCOC(=O)N(c1ccccc1)P1(=S)OCC(C)O1 (stereo unspecified) | 20958* | 0 | 0 | -1 | -3
O=C(Nc1ccc2c(c1)OCO2)c1c(F)c(F)c(F)c(F)c1F | 18127* | -3 | 0 | 10 | 15
COc1ccc(CCNC(=O)Cn2c(=O)n(CCCC(=O)NCc3ccco3)c(=O)c3sccc32)cc1OC | 5088 | -3 | -3 | -1 | -2
COc1ccc(NC(=O)[C@H](COCc2ccccc2)NC(=O)OC(C)(C)C)cc1 | 9750 | -1 | 0 | 0 | -1
COc1cccc(Oc2nnnn2-c2ccccc2)c1 | 9159 | 5 | -11 | -1 | -6
CC1=NN(c2ccccc2)C(=O)/C1=C\C=C\c1ccccc1 | x | 13 | x | x | x
CCc1cc(OCCN2C(=O)NC(C)(C)C2=O)ccc1Cl | 20493* | 1 | -10 | 0 | -5
COc1cc2[nH]c(=S)n(Cc3cccs3)c(=O)c2cc1OC | 4424 | -11 | -1 | -1 | 0
COc1ccc(/C=N/N2CCN(c3ccccc3OC)CC2)cc1Br | 2971 | 3 | 24 | 1 | u
Cc1cc(C(=O)Nc2sc3c(c2C#N)CCC(C)C3)no1 (stereo unspecified) | 11121 | -10 | 0 | 0 | 2
CC1(C)C(=O)Nc2ccccc2N1C(=O)COC(=O)C1CCCCC1 | 2731 | -4 | 3 | 1 | -4
N#CC1CC(c2ccc([N+](=O)[O-])cc2)=NN1c1ccc([N+](=O)[O-])cc1 (stereo unspecified) | 4278 | 563* | 8 | 19 | 3
COc1ccc(CCn2c(-c3ccco3)nc3nc4ccccc4nc32)cc1 | 5511 | -1 | 11 | 14 | 20
CCCCCCn1c(=O)[nH]c2c(c1=O)CCC2 | 5690 | 6 | -1 | 0 | -9
CC(=O)c1c(C(C)=O)c(C)n(-c2nc(-c3ccc(Br)cc3)c(C)s2)c1C | 17033* | -1 | -10 | -3 | -8
Cc1cc(C)n(-c2ccn(Cc3ccc(Cl)cc3Cl)c(=O)n2)n1 | 23685* | 2 | -1 | -2 | -4
CCN1C[C@@H]2[C@@H]3C(=O)N(C)C(=O)[C@@H]3[C@](Cc3ccccc3)(C1=O)N2C(=O)c1ccc(C(C)(C)C)cc1 | 4407 | -2 | -4 | 1 | -4
CCn1nc(C)cc1-c1nnc(Sc2ncc([N+](=O)[O-])s2)n1C | 3741 | -2 | 3 | 1 | -7
Cn1c(=O)c2c(nc(Sc3ncccn3)n2Cc2ccccc2Cl)n(C)c1=O | 18229* | 0 | -2 | 6 | 7

Screening data as filed in PubChem BioAssay.
